PubChem BioAssay AID1063 (University of Pittsburgh Molecular Library Screening Center, 2008)
Among all 200,000 compounds or so, about 18,000 (9%) were called active. The full list was thinned out, with actives kept by preference. Values without a mark were called inactive. Rule as the data show it: active = inhibition above about 50%; inactive = the rest.

Test: antileishmanial activity against promastigotes – primary screen (AID 1063);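 also: promastigotes grown with compound for 44 hours at 28 °C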
Conditions: Leishmania major promastigotes, resazurin fluorescence viability; at 10 µM; hits give high values
For O=C(CSc1ccc([N+](=O)[O-])cn1)Nc1ccc(N2CCOCC2)cc1, the inhibition was -2.33%.
Work on Cc1cccc(NC(=O)Nc2nnc(-c3ccccc3)o2)c1 yielded an inhibition of 15.9%.
With CCOc1cc(CNCCN(C)C)c(Cl)cc1OCC(=O)NCCc1ccccc1 the inhibition was 99% (active).
CCCCOc1ccc(C(=O)NN2CCN(C)CC2)cc1 showed an inhibition of -6.12%.
CCC(C)(C)NC(=O)CN(C(=O)C(=O)Nc1ccc2c(c1)OCCO2)C(C)(C)CC showed an inhibition of 9.2%.
With COC(=O)c1ccc(/C=N/N2C(C)CCCC2C)cc1 (stereo not given) the inhibition was 1.84%.
Compound COc1ccc(NC(C)=O)cc1NC(=O)CN1CCN(c2ccccn2)CC1 has an inhibition of -3.06%.
With c1ccc2c(c1)C(=NC1CCCCC1)NC2=NC1CCCCC1 the inhibition was 100% (active).
In the case of O=C(O)/C=C\C(=O)Nc1ccc(OCc2ccccc2)cc1, the inhibition is reported as -4.77%.
Cc1ccc(S(=O)(=O)N2CC(=O)Nc3ccccc32)cc1C showed an inhibition of 3.05%.
Compound Cc1ccc(NC(=O)CN2CCC(C(N)=O)CC2)cc1[N+](=O)[O-] has an inhibition of -1.6%.
In the case of CCC(C)CN1CCC(CO)(Cc2ccccc2Cl)CC1 (stereo not given), the inhibition is reported as 82.2% (active).
For COc1ccc([N+](=O)[O-])cc1NC(=O)COC(=O)/C=C/c1ccco1, the inhibition was -8.41%.
For COc1ccc(NC(=O)N2CCC(Cc3ccccc3)CC2)cc1, the inhibition was -0.62%.
Compound CSc1ccccc1C(=O)NCc1ccccc1 has an inhibition of -0.25%.
With CC1CCCC(NC(=O)c2cccc(N3CCCC3=O)c2)C1C (stereo not given) the inhibition was -7.83%.
In the case of CCOC(=O)c1ccccc1NC(=S)N1CCC(C(N)=O)CC1, the inhibition is reported as 4.08%.
CCN(CC)CCN(C(=O)c1ccc(N2C(=O)CCC2=O)cc1)c1nc2cc3c(cc2s1)OCO3 gave an inhibition of 4.38%.
Compound CNc1nccc(-c2ccc(Cl)cc2)c1C#N has an inhibition of -6.29%.
Work on CCCC(=O)OCC(=O)Nc1cc(Cl)ccc1[N+](=O)[O-] yielded an inhibition of -6.12%.
O=C(CCN1C(=O)C2C3C=CC(C3)C2C1=O)Nc1ccccc1F (stereo not given) gave an inhibition of -3.49%.
CCc1ccccc1N(CC(=O)NCCSCc1ccco1)S(C)(=O)=O gave an inhibition of -4.33%.
In the case of CCC(C)(C)NC(=O)CN(C(=O)CCC(=O)Nc1cc(C)ccn1)c1ccc2c(c1)OCCO2, the inhibition is reported as -0.92%.
With CS(=O)(=O)Nc1cccc(-c2cn3ccccc3n2)c1 the inhibition was -2.73%.
Work on CCOc1ccccc1C(=O)NC1CC2CCCC(C1)N2Cc1ccccc1 (stereo not given) yielded an inhibition of 16%.
For COc1ccc(C=Nc2cccc3ncccc23)cc1, the inhibition was -0.39%.
For COC(=O)C1=C(C)N(C)C(C)=C(C(=O)OC)C1c1cccc(Br)c1, the inhibition was 52.8% (active).
CC(=O)c1cc(-c2ccccc2)n(CC(=O)NC2CCCCC2)c1C gave an inhibition of -2.4%.
In the case of COc1ccc2[nH]c(C)c(CCN(Cc3cccs3)C(=S)Nc3ccccc3OC)c2c1, the inhibition is reported as 66.1% (active).
With CC(=O)C1=C(C)NC2=C(C(=O)CC(C)(C)C2)C1C (stereo not given) the inhibition was -3.1%.
Work on COc1ccccc1Cn1c(C)nnc1-c1cnn(C)c1N yielded an inhibition of 0.00407%.
In the case of CC(=O)n1cc([C@H]2C=C(C(=O)N3CCOCC3)O[C@@H](OCc3ccc(CO)cc3)C2)c2ccccc21, the inhibition is reported as 0.43%.
In the case of CCCCCCC(=O)Nc1nc(C)c(-c2csc(Nc3cccc(OC)c3)n2)s1, the inhibition is reported as 56.1% (active).
With O=C(CCN1CCc2ccccc2C(O)(c2ccccc2)C1)c1ccc2c(c1)OCCO2 (stereo not given) the inhibition was 95.3% (active).
Cn1c(SCC(=O)Nc2ccc(Br)cc2F)nnc1-c1ccco1 gave an inhibition of -5.27%.
CCOc1ccc(CN2CCN(Cc3ccc(C)o3)CC2CCO)cc1 (stereo not given) gave an inhibition of -0.08%.
Work on COc1ccc(CCNC2=C(Cl)C(=O)N(Cc3ccccc3)C2=O)cc1OC yielded an inhibition of 8.4%.
Work on Cc1[nH]nc(SCC(=O)NCC(C)C)c1[N+](=O)[O-] yielded an inhibition of -6.19%.
In the case of CC1(C)C2CC=C(/C=N/NC(=O)C3CC3)C1C2 (stereo not given), the inhibition is reported as 99.3% (active).
Work on COc1ccccc1NC(=O)COc1ccc(C(=O)OCC(=O)N(C(C)C)C(C)C)cc1OC yielded an inhibition of -1.06%.
In the case of COCCNC(=S)N(Cc1cccnc1)Cc1ccc(OC)c(OC)c1, the inhibition is reported as 1.16%.
CNc1nc2c(C)cccn2c(=O)c1C=Nc1ccc(OC)cc1 showed an inhibition of 1.72%.
Compound NS(=O)(=O)c1ccc(N2C(=O)C3C4CC(C(Br)C4Br)C3C2=O)cc1 (stereo not given) has an inhibition of -1.02%.
In the case of CC(=O)c1ccc(N2CCN(CC(=O)Nc3ccccc3N3CCOCC3)CC2)cc1, the inhibition is reported as 12.9%.
In the case of Cc1cccc(C(=O)NNC(=O)c2cccc([N+](=O)[O-])c2)c1, the inhibition is reported as 4.56%.
O=[N+]([O-])c1cc(S(=O)(=O)CCCN2CCOCC2)ccc1F showed an inhibition of 1.38%.
O=C(O)/C=C/C(=O)NNc1ccc([N+](=O)[O-])cc1 showed an inhibition of -9.99%.
For Cc1nc(Nc2ccc(S(=O)(=O)N3CCCC3)cc2)c2nnn(Cc3ccccc3)c2n1, the inhibition was 0.17%.
For O=C(COC(=O)/C=C/c1cccc(Cl)c1)NCCc1ccccc1, the inhibition was 53.4% (active).
NS(=O)(=O)c1ccc(NC(=O)/C=C/c2ccccc2Cl)cc1 showed an inhibition of 0.13%.
COC(=O)c1nc(NC(=O)c2ccc(F)cc2)n[nH]1 gave an inhibition of -2.13%.
Compound COc1cc(C(=S)N2CCOCC2)ccc1O has an inhibition of -5.63%.
With Cc1onc(C(=O)NCc2ccc(F)cc2)c1[N+](=O)[O-] the inhibition was -5.34%.
Work on CN(C)/C=C/C(=O)c1cnc2sccn2c1=O yielded an inhibition of -6.23%.
For C=CCn1c(SCc2c(C(=O)OC)sc(N)c2C(=O)OC)nnc1-c1ccc(Cl)cc1, the inhibition was 50.9% (active).
For CN(C(=O)CSc1nc(C2CC2)nc2ccccc12)c1nc(-c2ccccc2)cs1, the inhibition was 54.6% (active).
For COc1ccc(S(=O)(=O)N2CCOCC2)cc1NC(=O)CSc1ncnc2ccccc12, the inhibition was 23%.
With Cc1ccccc1C(CC(=O)c1cccs1)C(C#N)C#N (stereo not given) the inhibition was 83.5% (active).
With CCN1CCN(CCNC(=O)c2ccc(/C=C3/Sc4ccccc4N(Cc4cccc(C)c4)C3=O)cc2)CC1 the inhibition was 101% (active).
With Cc1nn(CC(=O)Nc2nc3ccccc3s2)c(C)c1[N+](=O)[O-] the inhibition was 50.5% (active).
Compound CC(=O)NC1(c2ccc(F)cc2)CCN(C(=O)c2c(F)cccc2F)CC1 has an inhibition of -1.81%.
For Cc1oc2c(c1C(=O)N1CCOCC1)C(=O)c1ccccc1C2=O, the inhibition was 99.7% (active).
In the case of S=C(NCc1cccnc1)Nc1ccc(Cl)cc1Cl, the inhibition is reported as 10.6%.
For CCOc1ccc(CN2CCN(Cc3ccon3)CC2CCO)cc1 (stereo not given), the inhibition was -5.47%.
Work on O=C(Nc1ccc2c(c1)OCO2)c1ccc(N2C(=O)c3ccccc3C2=O)cc1 yielded an inhibition of -0.72%.
For COc1ccc(CCNC(=O)CC2SC(=Nc3cc(C)cc(C)c3)NC2=O)cc1OC (stereo not given), the inhibition was 1.72%.
For O=C(CN1CCN(c2nc(-c3ccccc3)cs2)CC1)NCc1ccc2c(c1)OCO2, the inhibition was 1.96%.
Cc1ccc2c(C(=O)CN3CCCC3)c(C)[nH]c2c1 showed an inhibition of 8.69%.
In the case of CCn1c(CNC(=O)c2ccco2)nnc1SCC(=O)Nc1cccc(F)c1, the inhibition is reported as -1.95%.
CCOc1cccc(/C=N/N2C(=O)CSC2=S)c1O showed an inhibition of 2.44%.
Cc1ccc(-n2c(C)cc(C(=O)CN3C(=O)C(=O)N(C4CCCC4)C3=O)c2C)cc1 gave an inhibition of -5.85%.
In the case of CN(C)CCCNC(=O)c1ccc2[nH]c3ccccc3c2c1, the inhibition is reported as 13%.
Oc1ccccc1/C=N/n1c(-c2cccs2)n[nH]c1=S showed an inhibition of -8.08%.
For COCc1c(C(=O)N/N=C/C2CC=CCC2)nnn1-c1nonc1N (stereo not given), the inhibition was -6.32%.
In the case of CC(C)(C)[C@H]1C=C(C(=O)NCc2ccccc2)O[C@@H](OCc2ccc(CO)cc2)C1, the inhibition is reported as 20.8%.
CCN(CC)S(=O)(=O)c1ccc(Cl)c(NC(=O)c2ccncc2)c1 showed an inhibition of 19.7%.
CS(=O)(=O)c1ccc2nc(NC(=O)c3ccc(Cl)nc3)sc2c1 gave an inhibition of 3.2%.
Cc1nn(CC(=O)Nc2ccc(N(C)C)cc2)c(C)c1[N+](=O)[O-] showed an inhibition of 0.03%.
With C=CCOC(=O)C1=C(C)N=C2SCCC(=O)N2C1/C=C/c1ccccc1OC (stereo not given) the inhibition was 7.43%.
C/C(CC(=O)Nc1ccc(C)cc1C)=N\NC(=O)C(C)C showed an inhibition of 13.4%.
For O=C(CSc1nnc(C2CC2)n1Cc1ccccc1)Nc1cccnc1Cl, the inhibition was 3.75%.
With O=C(c1cn2ccccc2n1)N1CCc2c([nH]c3ccccc23)C1c1ccccn1 (stereo not given) the inhibition was 13.8%.
COc1ccc(C(CC(=O)O)NC(=O)Cc2ccccc2)cc1 (stereo not given) showed an inhibition of -6.94%.
With Cc1ccc(-c2ccc(/C=N/NC(=O)CN3CCOCC3)o2)cc1[N+](=O)[O-] the inhibition was 96.8% (active).
With O=C(CN1CCN(S(=O)(=O)c2ccc(F)cc2)CC1)Nc1ccccc1F the inhibition was 1.33%.
Work on OCCC1CN(Cc2cccn2-c2nccs2)CCN1CCc1ccccc1 (stereo not given) yielded an inhibition of 11.3%.
With NC(=O)c1ccc(CN2CCC(Cc3ccccc3)CC2)cc1 the inhibition was 86.9% (active).
Compound C=CCn1c(SCc2cc(C(=O)OC)c(C)o2)nnc1-c1ccncc1 has an inhibition of -5.9%.
Compound CCOC(=O)C1(S(=O)(=O)c2ccc(Cl)cc2)CCN(Cc2ccccc2)CC1 has an inhibition of 29.3%.
With CC/C(O)=C1\C(=O)CC(C)(C)CC1=NCCc1nc2ccccc2[nH]1 the inhibition was 2.52%.
In the case of COc1ccc(Cn2c(=O)cc(C)[nH]c2=S)cc1, the inhibition is reported as -4.72%.
In the case of CN1CCN(c2ccc(NC(=O)COc3ccc(Cl)cc3Cl)cc2)CC1, the inhibition is reported as 98.7% (active).
With CC(C)C(=O)Nc1ccc(C(=O)NNC(=O)c2cccs2)cc1 the inhibition was 66.2% (active).
For OC(c1nnc(-c2ccccc2)o1)c1cccs1 (stereo not given), the inhibition was 0.18%.
O=C(CCCO)N/N=C/c1cc(Br)ccc1O gave an inhibition of 12.7%.
For Cc1nnc(SCc2ccc(C(=O)c3ccc(Cl)cc3)o2)n1-c1ccccc1, the inhibition was 98.6% (active).
Cc1nnc(SCC(=O)N2CCc3ccccc3C2)s1 gave an inhibition of -1.97%.
CC(C)(C)NC(=O)COC(=O)c1cc(Cl)ccc1[N+](=O)[O-] gave an inhibition of 2.68%.
With C/C(N)=C(/C#N)C(=O)COC(=O)CNS(=O)(=O)c1ccc(C)cc1 the inhibition was -2.53%.
Compound O=C(Cc1ccc(Cl)c(Cl)c1)Nc1ccc(SC(F)F)cc1 has an inhibition of 4.28%.
